Records with an inconclusive call do not appear. Activity calls are given as the source filed them. The calls were made as follows: active = hit-call score of the fitted dose curve at least 0.9, where 1 is the maximum; inconclusive = response in the unintended direction; inactive = score below 0.9.
Key:
[1] = biological target: human Serotonin, 5-Hydroxytryptamine Receptor 6 (5HT6), HTR6 (gene 3362) (UniProt P50406); experiment: NVS_GPCR_h5HT6: NovaScreen (NVS) G Protein-Coupled Receptor Assay for human Serotonin, 5-Hydroxytryptamine Receptor 6 (5HT6) (AID 2283253)
Outline: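 Filter scintillation counting of radioligand displacement from HEK293-expressed 5HT6, 1 hour post-dose, with loss of signal relative to DMSO. Single 25 uM duplicates first, with concentration series for confirmation.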

[2] = biological target: human Adrenergic, Beta 1 Receptor (Adrb1), ADRB1 (gene 153) (UniProt P08588); experiment: NVS_GPCR_hAdrb1: NovaScreen (NVS) G Protein-Coupled Receptor Assay for human Adrenergic, Beta 1 Receptor (Adrb1) (AID 2283258)
Outline: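 Membranes/protein extracted from human neuroepithelioma cells, radioligand competition binding read by filtration and scintillation 2 h post-dose. Single 25 uM duplicate screen, then concentration-response follow-up; DMSO as negative control.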

[3] = biological target: guinea pig Opioid, Kappa 1 Receptor (OpiateK), OPRK1 (gene 100135587) (UniProt P41144); experiment: NVS_GPCR_gOpiateK: NovaScreen (NVS) G Protein-Coupled Receptor Assay for guinea pig Opioid, Kappa 1 Receptor (OpiateK) (AID 2283252);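 also: radioligand displacement from kappa opioid receptor in guinea pig cerebellar membranes; active means reduced radioligand binding relative to DMSO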
Outline: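 Cell-free tissue prep: guinea pig cerebellar membranes, radioligand displacement, 2 h incubation. Readout: filtration plus scintillation counting. Primary single-point 25 uM duplicate; actives retested in concentration series; DMSO negative control.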

[4] = biological target: human Adenosine A2a Receptor (AdoRA2a), ADORA2A (gene 135) (UniProt P29274); experiment: NVS_GPCR_hAdoRA2a: NovaScreen (NVS) G Protein-Coupled Receptor Assay for human Adenosine A2a Receptor (AdoRA2a) (AID 2283256)
Outline: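 HEK293-derived receptor preparation, radioligand displacement, 1.5 h, filtration + scintillation read. Loss of bound signal scored vs DMSO. Single-point 25 uM in duplicate first, then concentration-response for actives.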

[5] = tested on: guinea pig Muscarinic, Peripheral (Mperiperal) Receptor, Non-selective Binding, gene 100379235; experiment: NVS_GPCR_gMPeripheral_NonSelective: NovaScreen (NVS) G Protein-Coupled Receptor Assay for guinea pig Muscarinic, Peripheral (Mperiperal) Receptor, Non-selective Binding (AID 2283250)
Outline: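 Screened in duplicate at 25 uM, hits retested in concentration series to 50 uM max, using bladder membrane radioligand displacement from guinea pig. Filtration and scintillation counting 1 h post-dose, fitted relative to DMSO.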

[6] = biological target: human Dopamine Receptor D2 (DRD2), DRD2 (gene 1813) (UniProt P14416); experiment: NVS_GPCR_hDRD2s: NovaScreen (NVS) G Protein-Coupled Receptor Assay for human Dopamine Receptor D2 (DRD2) (AID 2283266)
Outline: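 Test compound (25 uM, duplicate in the primary screen; concentration series at follow-up) competed with radioligand for human DRD2 in CHO-derived membrane protein. Filter-based scintillation counting was done 1.5 hours after dosing, with loss of signal analysed against DMSO.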

[7] = biological target: human Adrenergic, Alpha 2c Receptor (Adra2C), ADRA2C (gene 152) (UniProt P18825); experiment: NVS_GPCR_hAdra2C: NovaScreen (NVS) G Protein-Coupled Receptor Assay for human Adrenergic, Alpha 2c Receptor (Adra2C) (AID 2283259)
Outline: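 Screened first in duplicate at 25 uM, with actives then run as concentration series. Membranes from Sf9 cells were exposed for 1 h, and displacement of radioligand was counted after filtration, using DMSO as baseline.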

[8] = biological target: human Serotonin, 5-Hydroxytryptamine Receptor 7 (5HT7), HTR7 (gene 3363) (UniProt P34969); experiment: NVS_GPCR_h5HT7: NovaScreen (NVS) G Protein-Coupled Receptor Assay for human Serotonin, 5-Hydroxytryptamine Receptor 7 (5HT7) (AID 2283255);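 also: hits reduce specific radioligand binding relative to DMSO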
Outline: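 Filter-bound radioactivity counted after 1 h, with loss of specific radioligand binding fitted against DMSO. Membrane protein came from CHO cells expressing human 5HT7. Chemicals were tested first at 25 uM in duplicate, then in concentration series if active.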

[9] = biological target: Beta-2 adrenergic receptor (Homo sapiens) (UniProt P07550); experiment: NVS_GPCR_hAdrb2: NovaScreen (NVS) G Protein-Coupled Receptor Assay for human Adrenergic, Beta 2 Receptor (Adrb2) (AID 2283261)
Outline: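 Compounds screened in duplicate at 25 uM, then actives in concentration series. Human beta-2 receptor from CHO material, cell-free; radioligand displacement after 1 h measured by filtration and scintillation against DMSO baseline.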

[10] = biological target: human Adrenergic, Beta 3 Receptor (Adrb3), ADRB3 (gene 155) (UniProt P13945); experiment: NVS_GPCR_hAdrb3: NovaScreen (NVS) G Protein-Coupled Receptor Assay for human Adrenergic, Beta 3 Receptor (Adrb3) (AID 2283262)
Outline: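 A cell-free filter binding assay read by scintillation counting, with displacement of a specific radioligand measured after 1 hour. The receptor source was SK-N-MC extracts (cells pretreated with isoproterenol and 8-bromo-cAMP). Compounds were first tested at 25 uM in duplicate and then in concentration series.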

[11] = biological target: human Serotonin, 5-Hydroxytryptamine Receptor 5A (5HT5A), HTR5A (gene 3361) (UniProt P47898); experiment: NVS_GPCR_h5HT5A: NovaScreen (NVS) G Protein-Coupled Receptor Assay for human Serotonin, 5-Hydroxytryptamine Receptor 5A (5HT5A) (AID 2283251)
Outline: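 Membranes from HEK293 cells, radioligand binding read by filtration and scintillation after 1 h. Single-concentration duplicate testing at 25 uM, then concentration-response for actives; positive-direction fitting relative to DMSO.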

[12] = biological target: human Dopamine Receptor D4.4 (DRD4.4), DRD4 (gene 1815) (UniProt P21917); experiment: NVS_GPCR_hDRD4.4: NovaScreen (NVS) G Protein-Coupled Receptor Assay for human Dopamine Receptor D4.4 (DRD4.4) (AID 2283264)
Outline: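 Filter-binding assay with a tritiated or iodinated ligand, cell-free receptor prepared from CHO, 1 hour. Loss of bound radioactivity versus DMSO; single 25 uM duplicate screen, then concentration-response for actives.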

[13] = biological target: guinea pig Leukotriene D4 Receptor (LTD4), CYSLTR1 (gene 100135514) (UniProt Q2NNR5); experiment: NVS_GPCR_gLTD4: NovaScreen (NVS) G Protein-Coupled Receptor Assay for guinea pig Leukotriene D4 Receptor (LTD4) (AID 2283248)
Outline: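 Guinea pig lung membrane preparation; bound radioligand measured by filter scintillation after 1 h, loss of signal versus DMSO marking displacement. Compounds tested at 25 uM in duplicate, hits retested to max 50 uM.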

[14] = biological target: human Adenosine A1 Receptor (AdoRA1), ADORA1 (gene 134) (UniProt P30542); experiment: NVS_GPCR_hAdoRA1: NovaScreen (NVS) G Protein-Coupled Receptor Assay for human Adenosine A1 Receptor (AdoRA1) (AID 2283254)
Outline: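 Membranes from human cortical tissue were incubated with radioligand and test chemical for 1 hour, then filtered and counted. Activity was taken as signal loss relative to DMSO, screened at 25 uM in duplicate before concentration-response follow-up.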

[15] = biological target: human Serotonin, 5-Hydroxytryptamine Receptor 2A (5HT2A), HTR2A (gene 3356) (UniProt P28223); experiment: NVS_GPCR_h5HT2A: NovaScreen (NVS) G Protein-Coupled Receptor Assay for human Serotonin, 5-Hydroxytryptamine Receptor 2A (5HT2A) (AID 2283249)
Outline: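 Radioligand displacement on human cortex tissue extract, counted by filtration and scintillation 1.5 h post-dosing. Initial single-concentration screen at 25 uM in duplicate, concentration series in follow-up; DMSO as baseline.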

[16] = biological target: human Adrenergic, Alpha 2A Receptor (Adra2A), ADRA2A (gene 150) (UniProt P08913); experiment: NVS_GPCR_hAdra2A: NovaScreen (NVS) G Protein-Coupled Receptor Assay for human Adrenergic, Alpha 2A Receptor (Adra2A) (AID 2283257)
Outline: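 Displacement of a specific radioligand from HT29 membrane protein was counted by filter scintillation after 1 h. Compounds were screened in duplicate at 25 uM, and actives were retested in concentration series. Fitting was positive-direction against DMSO.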

[17] = biological target: human Histamine 1 Receptor (H1), HRH1 (gene 3269) (UniProt P35367); experiment: NVS_GPCR_hH1: NovaScreen (NVS) G Protein-Coupled Receptor Assay for human Histamine 1 Receptor (H1) (AID 2283268)
Outline: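 Filter-based scintillation detection of radioligand binding to human H1, 1 h incubation; chemicals screened in duplicate at 25 uM, then concentration-response; signal loss relative to DMSO taken as activity.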

Chain of guinea pig Opioid, Kappa 1 Receptor (OpiateK), OPRK1 (gene 100135587) (P41144 whole entry, looked up): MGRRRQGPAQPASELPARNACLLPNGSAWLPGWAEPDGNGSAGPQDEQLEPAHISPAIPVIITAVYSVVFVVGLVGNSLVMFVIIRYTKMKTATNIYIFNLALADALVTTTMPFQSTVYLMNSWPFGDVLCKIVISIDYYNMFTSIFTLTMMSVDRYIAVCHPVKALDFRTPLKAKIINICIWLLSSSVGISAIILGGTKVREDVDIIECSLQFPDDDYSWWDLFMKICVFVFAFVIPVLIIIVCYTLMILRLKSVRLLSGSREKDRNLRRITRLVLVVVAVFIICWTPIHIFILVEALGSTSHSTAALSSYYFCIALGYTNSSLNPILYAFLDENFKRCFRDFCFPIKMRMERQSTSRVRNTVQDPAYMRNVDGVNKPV
Chain of human Dopamine Receptor D4.4 (DRD4.4), DRD4 (gene 1815) (P21917 whole entry, looked up): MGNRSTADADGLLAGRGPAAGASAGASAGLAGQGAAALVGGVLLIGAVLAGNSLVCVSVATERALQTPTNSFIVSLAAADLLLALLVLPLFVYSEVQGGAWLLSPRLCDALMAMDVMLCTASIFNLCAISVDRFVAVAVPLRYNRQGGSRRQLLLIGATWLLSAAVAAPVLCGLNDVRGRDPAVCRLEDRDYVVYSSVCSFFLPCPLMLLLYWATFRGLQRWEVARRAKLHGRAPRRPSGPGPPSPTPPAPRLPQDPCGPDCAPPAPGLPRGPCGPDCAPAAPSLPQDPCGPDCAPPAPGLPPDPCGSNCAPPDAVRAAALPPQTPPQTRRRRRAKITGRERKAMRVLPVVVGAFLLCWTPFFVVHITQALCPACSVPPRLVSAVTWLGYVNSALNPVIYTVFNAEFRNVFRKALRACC
Chain of human Adenosine A2a Receptor (AdoRA2a), ADORA2A (gene 135) (P29274 whole entry, looked up): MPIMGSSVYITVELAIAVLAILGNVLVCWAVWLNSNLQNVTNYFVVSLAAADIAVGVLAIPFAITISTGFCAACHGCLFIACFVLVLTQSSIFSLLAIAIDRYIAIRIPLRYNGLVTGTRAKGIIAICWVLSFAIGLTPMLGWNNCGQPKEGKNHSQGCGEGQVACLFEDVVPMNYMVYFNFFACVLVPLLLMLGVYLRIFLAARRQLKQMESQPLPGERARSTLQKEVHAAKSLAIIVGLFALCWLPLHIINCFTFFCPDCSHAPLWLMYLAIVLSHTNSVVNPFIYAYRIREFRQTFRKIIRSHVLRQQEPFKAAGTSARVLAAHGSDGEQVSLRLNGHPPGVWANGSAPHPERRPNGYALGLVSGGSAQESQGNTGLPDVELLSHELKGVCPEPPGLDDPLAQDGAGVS
Chain of human Serotonin, 5-Hydroxytryptamine Receptor 5A (5HT5A), HTR5A (gene 3361) (P47898 whole entry, looked up): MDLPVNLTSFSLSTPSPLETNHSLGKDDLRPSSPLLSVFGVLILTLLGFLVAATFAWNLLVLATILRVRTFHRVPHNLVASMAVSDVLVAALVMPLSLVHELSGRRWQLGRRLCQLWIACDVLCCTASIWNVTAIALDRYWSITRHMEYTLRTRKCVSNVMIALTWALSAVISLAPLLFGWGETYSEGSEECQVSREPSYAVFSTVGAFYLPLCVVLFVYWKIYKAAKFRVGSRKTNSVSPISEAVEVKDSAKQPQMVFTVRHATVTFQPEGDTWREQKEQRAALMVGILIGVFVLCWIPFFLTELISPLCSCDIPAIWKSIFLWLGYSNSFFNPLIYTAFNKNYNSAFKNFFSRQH
Chain of human Serotonin, 5-Hydroxytryptamine Receptor 6 (5HT6), HTR6 (gene 3362) (P50406 whole entry, looked up): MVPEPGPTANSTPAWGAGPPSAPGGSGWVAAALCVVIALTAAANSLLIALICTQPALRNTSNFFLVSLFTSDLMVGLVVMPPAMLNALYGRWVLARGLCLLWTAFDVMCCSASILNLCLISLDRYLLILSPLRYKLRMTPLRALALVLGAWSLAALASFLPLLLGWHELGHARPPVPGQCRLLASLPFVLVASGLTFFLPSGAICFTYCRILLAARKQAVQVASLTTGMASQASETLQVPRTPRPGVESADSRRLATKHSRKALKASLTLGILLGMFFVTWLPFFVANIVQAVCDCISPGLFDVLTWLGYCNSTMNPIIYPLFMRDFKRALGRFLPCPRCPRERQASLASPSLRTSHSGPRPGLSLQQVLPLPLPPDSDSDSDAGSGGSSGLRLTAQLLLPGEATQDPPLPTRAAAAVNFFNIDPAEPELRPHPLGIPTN
Chain of human Adrenergic, Alpha 2c Receptor (Adra2C), ADRA2C (gene 152) (P18825 whole entry, looked up): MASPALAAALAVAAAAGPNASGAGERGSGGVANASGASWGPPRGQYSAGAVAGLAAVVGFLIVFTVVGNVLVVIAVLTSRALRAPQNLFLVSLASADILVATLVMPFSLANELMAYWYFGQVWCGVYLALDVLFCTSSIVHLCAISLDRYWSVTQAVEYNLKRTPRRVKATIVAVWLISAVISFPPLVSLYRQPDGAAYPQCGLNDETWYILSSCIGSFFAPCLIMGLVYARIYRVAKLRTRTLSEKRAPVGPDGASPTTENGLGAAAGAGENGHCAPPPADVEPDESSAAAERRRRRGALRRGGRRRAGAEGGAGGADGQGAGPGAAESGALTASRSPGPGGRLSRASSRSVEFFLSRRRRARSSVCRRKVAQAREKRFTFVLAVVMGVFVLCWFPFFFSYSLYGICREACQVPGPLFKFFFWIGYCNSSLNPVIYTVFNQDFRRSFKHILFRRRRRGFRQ
Chain of human Dopamine Receptor D2 (DRD2), DRD2 (gene 1813) (P14416 whole entry, looked up): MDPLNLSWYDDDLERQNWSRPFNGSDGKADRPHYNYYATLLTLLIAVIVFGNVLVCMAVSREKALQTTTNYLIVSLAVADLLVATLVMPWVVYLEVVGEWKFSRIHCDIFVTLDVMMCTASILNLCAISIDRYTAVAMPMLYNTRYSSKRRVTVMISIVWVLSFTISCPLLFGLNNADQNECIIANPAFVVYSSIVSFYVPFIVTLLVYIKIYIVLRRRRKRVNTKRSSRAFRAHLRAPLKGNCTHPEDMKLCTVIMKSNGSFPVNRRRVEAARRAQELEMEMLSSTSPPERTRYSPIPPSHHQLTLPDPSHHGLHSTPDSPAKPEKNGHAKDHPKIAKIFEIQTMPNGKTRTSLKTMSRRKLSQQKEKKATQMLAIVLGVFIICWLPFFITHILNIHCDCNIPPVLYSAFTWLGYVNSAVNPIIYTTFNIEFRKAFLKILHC
Chain of human Adrenergic, Beta 1 Receptor (Adrb1), ADRB1 (gene 153) (P08588 whole entry, looked up): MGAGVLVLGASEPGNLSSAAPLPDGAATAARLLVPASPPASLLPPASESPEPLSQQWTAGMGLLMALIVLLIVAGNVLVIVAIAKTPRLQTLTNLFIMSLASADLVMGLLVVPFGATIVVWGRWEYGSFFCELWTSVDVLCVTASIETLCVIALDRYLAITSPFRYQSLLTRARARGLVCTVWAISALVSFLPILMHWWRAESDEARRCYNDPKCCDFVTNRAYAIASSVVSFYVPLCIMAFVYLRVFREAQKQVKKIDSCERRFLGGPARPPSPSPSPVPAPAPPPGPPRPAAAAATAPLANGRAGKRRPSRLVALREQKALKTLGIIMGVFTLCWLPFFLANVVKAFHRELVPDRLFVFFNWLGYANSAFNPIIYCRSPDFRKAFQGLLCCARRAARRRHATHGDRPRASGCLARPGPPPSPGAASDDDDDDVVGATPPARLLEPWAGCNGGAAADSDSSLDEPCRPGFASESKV
Chain of human Serotonin, 5-Hydroxytryptamine Receptor 7 (5HT7), HTR7 (gene 3363) (P34969 whole entry, looked up): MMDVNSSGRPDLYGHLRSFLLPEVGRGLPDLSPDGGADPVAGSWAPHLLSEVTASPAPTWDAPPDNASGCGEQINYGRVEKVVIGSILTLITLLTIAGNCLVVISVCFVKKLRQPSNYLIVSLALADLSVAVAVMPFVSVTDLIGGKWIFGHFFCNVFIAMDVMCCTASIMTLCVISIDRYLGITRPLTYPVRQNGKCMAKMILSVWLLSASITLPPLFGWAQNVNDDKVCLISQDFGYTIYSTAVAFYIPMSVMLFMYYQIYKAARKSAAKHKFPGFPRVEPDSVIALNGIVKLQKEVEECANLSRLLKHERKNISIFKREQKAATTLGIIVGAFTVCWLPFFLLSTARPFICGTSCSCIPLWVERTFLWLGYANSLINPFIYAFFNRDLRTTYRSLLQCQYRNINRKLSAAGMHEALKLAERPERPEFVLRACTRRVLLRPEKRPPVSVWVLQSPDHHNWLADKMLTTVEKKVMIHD
Chain of guinea pig Leukotriene D4 Receptor (LTD4), CYSLTR1 (gene 100135514) (Q2NNR5 whole entry, looked up): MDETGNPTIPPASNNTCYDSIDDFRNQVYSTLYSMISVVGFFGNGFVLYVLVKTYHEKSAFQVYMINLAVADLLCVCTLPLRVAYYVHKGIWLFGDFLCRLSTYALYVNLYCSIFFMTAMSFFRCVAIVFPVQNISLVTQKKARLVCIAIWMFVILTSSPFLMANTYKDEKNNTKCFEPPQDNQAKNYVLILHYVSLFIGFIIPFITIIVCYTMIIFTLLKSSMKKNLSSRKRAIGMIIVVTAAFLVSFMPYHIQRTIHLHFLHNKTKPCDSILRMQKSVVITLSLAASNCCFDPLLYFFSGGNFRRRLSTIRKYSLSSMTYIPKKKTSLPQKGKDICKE
Chain of Beta-2 adrenergic receptor (Homo sapiens) (P07550 whole entry, looked up): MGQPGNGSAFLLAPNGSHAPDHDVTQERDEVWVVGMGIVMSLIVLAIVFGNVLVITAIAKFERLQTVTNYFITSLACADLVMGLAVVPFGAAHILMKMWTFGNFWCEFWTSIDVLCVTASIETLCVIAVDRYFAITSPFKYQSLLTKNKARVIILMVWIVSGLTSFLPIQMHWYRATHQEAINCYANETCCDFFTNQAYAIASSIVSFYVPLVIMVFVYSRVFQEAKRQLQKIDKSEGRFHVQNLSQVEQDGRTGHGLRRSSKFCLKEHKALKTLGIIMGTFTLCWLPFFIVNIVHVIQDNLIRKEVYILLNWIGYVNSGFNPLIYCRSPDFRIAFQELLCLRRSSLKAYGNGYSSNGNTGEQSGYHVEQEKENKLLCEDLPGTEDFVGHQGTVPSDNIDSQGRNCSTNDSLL

Q: Which results are given for `Nc1ccc(S(=O)(=O)c2ccc(N)cc2)cc1`?
A: AC50 [1]: 1.2 µM (active); outcome [2]: inactive

Q: `COCCOC[C@H](CC1(C(=O)NC2CCC(C(=O)O)CC2)CCCC1)C(=O)Oc1ccc2c(c1)CCC2` (stereo partly specified) was tested. Which outcome [3] did it give?
A: inactive

Q: Which outcome [4] does the source give for `CCOc1ccc2c(c1)C(C)=CC(C)(C)N2` here?
A: inactive

Q: For `Cc1nc(-c2ccc3c(c2)CCN(CCC2CCC(NC(=O)/C=C/c4ccc(F)cc4)CC2)CC3)no1` (stereo unspecified), which AC50 [5] is on record?
A: 0.483 µM (active)

Q: And the AC50 [3]?
A: 0.262 µM (active)

Q: And the outcome [6]?
A: inactive

Q: With `CNC(=O)[C@H]1O[C@@H](n2cnc3c(NCc4cc(Cl)ccc4OCc4cc(C)no4)ncnc32)[C@H](O)[C@@H]1N` as the molecule, how does the outcome [7] read?
A: inactive

Q: For `CC(C)c1ccc(C(=O)N=C(N)N)cc1S(C)(=O)=O`, which AC50 [8] is on record?
A: 8.17 µM (active)

Q: Which outcome [2] does the source give for `O=C(O)Cc1ccccc1Nc1c(Cl)cccc1Cl` here?
A: inactive

Q: And the outcome [9]?
A: inactive

Q: And the outcome [10]?
A: inactive

Q: `Nc1ccccc1N` was tested. Which AC50 [4] did it give?
A: 0.975 µM (active)

Q: How did the outcome [5] turn out when `CN1CCN(Cc2cc(-c3ccc4[nH]c(=O)oc4c3)co2)[C@@H](c2ccc(F)cc2)C1` was run?
A: inactive

Q: And the AC50 [11]?
A: 9.14 µM (active)

Q: What about the outcome [3] of the same molecule?
A: inactive

Q: And the AC50 [1]?
A: 2.5 µM (active)

Q: And the AC50 [8]?
A: 15.6 µM (active)

Q: What about the AC50 [2] of the same molecule?
A: 22 µM (active)

Q: And the AC50 [7]?
A: 10.5 µM (active)

Q: And the AC50 [12]?
A: 14.2 µM (active)

Q: What about the outcome [6] of the same molecule?
A: inactive

Q: How did the outcome [5] turn out when `COc1ccc2c(c1)c(CC(=O)O)c(C)n2C(=O)c1ccc(Cl)cc1` was run?
A: inactive

Q: For `CCCCCCCC=O`, which AC50 [13] is on record?
A: 0.613 µM (active)

Q: `COc1cc(S(=O)(=O)O)c(C)cc1N=Nc1c(O)ccc2cc(S(=O)(=O)O)ccc12` was tested. Which outcome [3] did it give?
A: inactive

Q: What about the AC50 [8] of the same molecule?
A: 14.8 µM (active)

Q: What about the AC50 [7] of the same molecule?
A: 13.9 µM (active)

Q: And the AC50 [12]?
A: 38.7 µM (active)

Q: And the AC50 [6]?
A: 11.4 µM (active)

Q: With `CNCc1cc(F)ccc1Oc1ccc(Cl)c(Cl)c1` as the molecule, how does the AC50 [5] read?
A: 25 µM (active)

Q: And the AC50 [3]?
A: 12.7 µM (active)

Q: With `O=c1c(O)c(-c2ccc(O)c(O)c2)oc2cc(O)cc(O)c12` as the molecule, how does the outcome [14] read?
A: inactive

Q: And the AC50 [4]?
A: 11.8 µM (active)

Q: And the outcome [12]?
A: inactive

Q: How did the AC50 [3] turn out when `CCc1c(C(=O)NN2CCCCC2)nn(-c2ccc(Cl)cc2Cl)c1-c1ccc(Br)cc1` was run?
A: 9.97 µM (active)

Q: And the outcome [12]?
A: inactive

Q: Which results are given for `NC(=O)Cn1c(=O)cc(CCN2CCN(c3nccc4sccc34)CC2)c2ccc(F)cc21`?
A: AC50 [15]: 0.00229 µM (active); outcome [5]: inactive; AC50 [11]: 0.834 µM (active); AC50 [1]: 0.214 µM (active); AC50 [8]: 0.0155 µM (active); AC50 [16]: 2.03 µM (active); AC50 [2]: 1.38 µM (active); AC50 [7]: 0.666 µM (active); AC50 [9]: 8.69 µM (active); AC50 [12]: 0.023 µM (active); AC50 [6]: 0.926 µM (active); AC50 [17]: 0.199 µM (active)

Q: `NS(=O)(=O)c1cc2c(cc1Cl)NCNS2(=O)=O` was tested. Which outcome [1] did it give?
A: inactive

Q: How did the outcome [13] turn out when `COc1cc(-c2nc(NC(=O)c3cc4cc(C)cc(C)c4n3CC(=O)O)sc2CCC2CCCCC2)c(OC)cc1Cl` was run?
A: inactive

Q: And the outcome [11]?
A: inactive
